The results in this text go back to ChEMBL document CHEMBL3433997, “St. Jude Leishmania screening dataset” (2016).

Structures are written as SMILES.

What all share (format): functional
Assay [1] deals with Solute carrier family 2, facilitated glucose transporter member 1 (Homo sapiens) (UniProt P11166). Nature of the assay: ST_JUDE_LEISH: Cytotoxicity at 2uM final concentration against transgenic Leishmania Mexicana promastigotes LmGLUT1 that are glucose transport deficient and complemented with the human glucose transporter GLUT1. Activity is measured by DNA content using SYBR green in vitro.
Solute carrier family 2, facilitated glucose transporter member 1 (Homo sapiens), sequence (P11166 whole entry): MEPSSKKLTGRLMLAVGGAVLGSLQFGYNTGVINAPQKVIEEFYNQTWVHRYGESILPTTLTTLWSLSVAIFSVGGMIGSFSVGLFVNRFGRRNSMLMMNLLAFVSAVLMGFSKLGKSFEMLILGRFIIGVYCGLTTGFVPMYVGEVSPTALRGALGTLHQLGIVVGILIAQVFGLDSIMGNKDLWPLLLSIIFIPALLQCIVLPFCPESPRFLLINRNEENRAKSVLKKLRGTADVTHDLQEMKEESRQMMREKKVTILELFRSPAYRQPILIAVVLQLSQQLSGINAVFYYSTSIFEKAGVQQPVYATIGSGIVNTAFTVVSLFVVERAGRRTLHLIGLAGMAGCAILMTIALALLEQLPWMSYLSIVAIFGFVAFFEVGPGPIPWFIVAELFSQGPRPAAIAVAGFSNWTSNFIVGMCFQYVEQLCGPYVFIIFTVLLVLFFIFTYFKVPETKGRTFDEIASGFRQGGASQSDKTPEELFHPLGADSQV

The target of assay [2] is Hexose transporter 1 (Plasmodium falciparum) (UniProt O97467). Nature of the assay: ST_JUDE_LEISH: Cytotoxicity at 2uM final concentration against transgenic Leishmania Mexicana promastigotes LmPfHT that are glucose transport deficient and complemented with the Plasmodium falciparum hexose transporter. Activity is measured by DNA content using SYBR green in vitro.
The target in assay [3] is Glucose transporter (Leishmania mexicana) (UniProt O61059). The experiment in a line: ST_JUDE_LEISH: Cytotoxicity at 2uM final concentration against transgenic Leishmania Mexicana promastigotes LmGT2 that are glucose transport deficient and complemented with the L. Mexicana glucose transporter 2. Activity is measured by DNA content using SYBR green in vitro.

In general, inhibition refers to the relative decrease from the control value, in per cent. Turning to `COc1ccc2ncc(C#N)c(CCN3CCC(NCc4ccc5c(c4)NC(=O)CO5)CC3)c2c1`, the inhibition amounted to 12.7% in assay [1], 9.55% in assay [2] and 8.73% in assay [3].
The matching figures for `COc1cc(/C=N/Nc2nc(Nc3ccccc3)nc(Nc3ccccc3)n2)ccc1OCc1ccccc1[N+](=O)[O-]`: 4.18%, 3.92% and 0.87%.
The matching figures for `CC(C)N1CCN(C(CN2CCN(CCCOc3cccc4ccccc34)CC2)c2ccc(F)cc2)CC1` (centres undefined): -1.68%, 0.92% and 4.19%.
In the same order, the values of `COc1ccc(Nc2nc(N)c3cc(OC)c(OC)cc3n2)cc1OC` are 9.02%, 7.54% and 5.87%.
As to `COc1ccc2c(=NN=Cc3c(OC)ccc4ccccc34)cc(C)[nH]c2c1`, the inhibition in assay [1] was 2.05%; in assay [2], 2.99%; in assay [3] it was 4.08%.
Take `COc1ccc2nccc([C@@H](O)CN3CCC(NCc4ccc5c(c4)nnn5C(C)C)CC3)c2c1`: the inhibition in assay [1] came out at 18.3%; in assay [2] it was 20.9%; in assay [3], 5%.
In the same order, the values of `O=C(Nc1ccc(OCc2ccccc2)cc1)c1nc2ccccc2nc1Cl` are 1.33%, 1.29% and 1.34%.
The matching figures for `Nc1ncc(OC2CCCCC2)c(N)n1`: -1.08%, 0.87% and -1.09%.
The matching figures for `COc1ccc(Nc2nc(N/N=C/c3ccc(-c4ccc([N+](=O)[O-])cc4)o3)nc(Nc3ccccc3)n2)cc1`: 14.4%, 10.6% and 9.94%.
With `CNC(=O)C1Cc2c([nH]c3ccc(Br)cc23)C2(CCN(CCc3ccccc3)CC2)N1` (centres undefined), the inhibition stood at 5.38% in assay [1], 3.44% in assay [2] and 6.65% in assay [3].
The matching figures for `COc1ccc2c(c1CNCCCCCCNCc1c(OC)ccc3c1CCCC3)CCCC2`: 11.1%, 8.33% and 7.55%.
In the case of `CCN(CC)CCCC(C)Nc1ccnc2cc(Cl)ccc12` (centres undefined), the inhibition was 1.44% in assay [1], 1.5% in assay [2] and 1.51% in assay [3].
`O=c1cc(NCCCNCc2sc(Br)nc2Br)[nH]c2ccccc12`: the inhibition in assay [1] was determined as 3.62%; in assay [2], 4.14%; in assay [3] it was 4.34%.
